This is an account of results in PubChem BioAssay (NCI).

Compounds without any hit were thinned out: in the full panel of roughly 79,000, 15% have a hit. A number with no mark means an inactive call. Calls of active or inactive are those of the source. No stated cut-off is given here; in the data, active means growth inhibition above about 70%; inactive means the rest.

A short description of experiment [1]: NCI Yeast Anticancer Drug Screen. Data for the rad50 strain (AID 155).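 Further: 0% = growth of vehicle-only cultures of the same strain.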 To be noted: S. cerevisiae rad50 strain growth inhibition, active compounds read high. In a few lines: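 Inhibition values express reduced yeast growth in compound-treated cultures relative to vehicle-treated controls.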
Experiment [2] can be described thus: NCI Yeast Anticancer Drug Screen. Data for the mec2-1 strain (AID 157). The conditions noted are these: S. cerevisiae mec2-1 strain, active compounds read high. In a few lines:
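Test agents were screened against the mec2-1 yeast strain, with defined DNA repair or cell cycle alteration. Growth was scored as inhibition against vehicle-only controls.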

Experiment [3] in a line: NCI Yeast Anticancer Drug Screen. Data for the sgs1 mgt1 strain (AID 161).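 Further: 0% = growth of cultures given vehicle only.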 The conditions noted are these: S. cerevisiae sgs1 mgt1 strain, active compounds read high. In a few lines:
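Test agents were incubated with a DNA-repair-mutant yeast strain. Growth was then read and compared against vehicle-treated controls.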

Experiment [4] in a line: NCI Yeast Anticancer Drug Screen. Data for the cln2 rad14 strain (AID 165).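 Further: 0% = growth equal to vehicle treated cultures.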 To be noted: S. cerevisiae cln2 rad14 strain, active compounds read high. In a few lines: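 Growth of compound-exposed yeast (cln2 rad14 genotype) measured and expressed as inhibition relative to vehicle.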
Experiment [5] is described as follows: NCI Yeast Anticancer Drug Screen. Data for the bub3 strain (AID 167). To be noted: S. cerevisiae bub3 mutant strain, active compounds read high. In a few lines:
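Steps: expose the mutant yeast strain to compound; grow alongside vehicle-treated cultures; measure growth; express inhibition against the vehicle cultures.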

Experiment [6] in a line: NCI Yeast Anticancer Drug Screen. Data for the mlh1 rad18 strain (AID 175). The conditions noted are these: S. cerevisiae mlh1 rad18 strain growth inhibition, active compounds read high. In a few lines: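 In this whole-cell yeast screen, a strain with altered DNA damage repair is challenged with compound, and its growth is measured against matched vehicle-treated controls.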
The mark [7] stands for this setting: at 5.0 µM (retest, dose inferred, filed as 0.5).
Setting [8] is: at 50.0 µM (retest, dose inferred, filed as 5.0).

For `CCCCCCCSCC1C(=O)C23CC1CCC2C12COC(O)C1C(C)(C)C(O)CC2OC3=O` (configuration not stated), the growth inhibition in experiment [1] (setting [7]) was -19%; in experiment [1] (setting [8]), 98% (active); in experiment [1] (at 50.0 µM) it was 91.7% (active); in experiment [2] (setting [7]), 1%; in experiment [2] (setting [8]) it was 99% (active); in experiment [2] (at 50.0 µM), 92.2% (active). The growth inhibition is -11% in experiment [3] (setting [7]); 98% (active) in experiment [3] (setting [8]); 92.2% (active) in experiment [3] (at 50.0 µM); 9% in experiment [4] (setting [7]); 99% (active) in experiment [4] (setting [8]); 90% (active) in experiment [4] (at 50.0 µM). The growth inhibition in experiment [5] (setting [7]) was -4%; in experiment [5] (setting [8]) it was 99% (active); in experiment [5] (at 50.0 µM), 89% (active); in experiment [6] (setting [7]) it was -29%; in experiment [6] (setting [8]), 98% (active); in experiment [6] (at 50.0 µM) it was 63.4%.

With `CCC1=C(C)/C(=C/c2[nH]c(C(Br)Br)c(CC)c2C)N=C1C(Br)Br`, the growth inhibition is -1% in experiment [1] (setting [7]); 98% (active) in experiment [1] (setting [8]); 30.6% in experiment [1] (at 50.0 µM); -6% in experiment [2] (setting [7]); 99% (active) in experiment [2] (setting [8]); 45.1% in experiment [2] (at 50.0 µM). In addition, the growth inhibition in experiment [3] (setting [7]) is 2%; in experiment [3] (setting [8]) it was 99% (active); in experiment [3] (at 50.0 µM), 26%; in experiment [4] (setting [7]), -6%; in experiment [4] (setting [8]), 97% (active); in experiment [4] (at 50.0 µM), 75.2% (active). Further, the growth inhibition in experiment [5] (setting [7]) is 0%; in experiment [5] (setting [8]) it was 93% (active); in experiment [5] (at 50.0 µM), 49.3%; in experiment [6] (setting [7]), 0%; in experiment [6] (setting [8]), 98% (active); in experiment [6] (at 50.0 µM), 45.6%.

Take `CCCCOc1ccc(CC(O)CN2CCCCC2C)cc1` (configuration not stated): the growth inhibition in experiment [1] (setting [7]) was 22%; in experiment [1] (setting [8]), 49%; in experiment [1] (at 50.0 µM), 75.2% (active); in experiment [2] (setting [7]), 21%; in experiment [2] (setting [8]), 51%; in experiment [2] (at 50.0 µM) it was 52.5%. The growth inhibition is 33% in experiment [3] (setting [7]); 61% in experiment [3] (setting [8]); 78% (active) in experiment [3] (at 50.0 µM); 36% in experiment [4] (setting [7]); 57% in experiment [4] (setting [8]); 73.7% (active) in experiment [4] (at 50.0 µM). In addition, the growth inhibition in experiment [5] (setting [7]) is 36%; in experiment [5] (setting [8]), 71% (active); in experiment [5] (at 50.0 µM) it was 85.6% (active); in experiment [6] (setting [7]), 24%; in experiment [6] (setting [8]), 60%; in experiment [6] (at 50.0 µM), 51%.

As for `Cc1ccc(C)c(C(=O)CCN)c1`, the growth inhibition in experiment [1] (setting [7]) is -2%; in experiment [1] (setting [8]), 5%; in experiment [1] (at 50.0 µM), 3.45%; in experiment [2] (setting [7]), 1%; in experiment [2] (setting [8]) it was 1%; in experiment [2] (at 50.0 µM), -10.7%. Moreover, the growth inhibition in experiment [3] (setting [7]) was 0%; in experiment [3] (setting [8]) it was -2%; in experiment [3] (at 50.0 µM), 0.3%; in experiment [4] (setting [7]), 6%; in experiment [4] (setting [8]), 2%; in experiment [4] (at 50.0 µM), 84.8% (active). The growth inhibition in experiment [5] (setting [7]) is 7%; in experiment [5] (setting [8]), 8%; in experiment [5] (at 50.0 µM), -5.3%; in experiment [6] (setting [7]), 2%; in experiment [6] (setting [8]), 6%; in experiment [6] (at 50.0 µM), 3.55%.

`CC1C/C(=C\c2ccc(O)c(O)c2)C(=O)/C(=C/c2ccc(O)c(O)c2)C1` (configuration not stated): the growth inhibition in experiment [1] (setting [7]) is 22%; in experiment [1] (setting [8]) it was 71% (active); in experiment [1] (at 50.0 µM) it was 52.4%; in experiment [2] (setting [7]), 20%; in experiment [2] (setting [8]), 67%; in experiment [2] (at 50.0 µM), 32.3%. Further, the growth inhibition in experiment [3] (setting [7]) was 17%; in experiment [3] (setting [8]), 66%; in experiment [3] (at 50.0 µM), 47.5%; in experiment [4] (setting [7]) it was 7%; in experiment [4] (setting [8]), 65%; in experiment [4] (at 50.0 µM) it was 41%. The growth inhibition is 16% in experiment [5] (setting [7]); 67% in experiment [5] (setting [8]); 19.9% in experiment [5] (at 50.0 µM); 27% in experiment [6] (setting [7]); 84% (active) in experiment [6] (setting [8]); 21.6% in experiment [6] (at 50.0 µM).

In the case of `O=C1C2C3CCC(O3)C2C(=O)N1c1cccc2ccccc12` (configuration not stated), the growth inhibition is -1% in experiment [1] (setting [7]); -27% in experiment [1] (setting [8]); -1.2% in experiment [1] (at 50.0 µM); -5% in experiment [2] (setting [7]); -5% in experiment [2] (setting [8]); 8.15% in experiment [2] (at 50.0 µM). Also, the growth inhibition is -3% in experiment [3] (setting [7]); 1% in experiment [3] (setting [8]); 49% in experiment [3] (at 50.0 µM); 0% in experiment [4] (setting [7]); 1% in experiment [4] (setting [8]); -7.35% in experiment [4] (at 50.0 µM). The growth inhibition in experiment [5] (setting [7]) is 0%; in experiment [5] (setting [8]), 7%; in experiment [5] (at 50.0 µM), -10.4%; in experiment [6] (setting [7]), 0%; in experiment [6] (setting [8]) it was 5%; in experiment [6] (at 50.0 µM), 8.3%.

Regarding `CC/C(=C1\C=CC(=O)S1)C(CC)c1ccc(OC(C)=O)cc1` (configuration not stated), the growth inhibition in experiment [1] (setting [7]) was -14%; in experiment [1] (setting [8]), 99% (active); in experiment [1] (at 50.0 µM) it was 99.2% (active); in experiment [2] (setting [7]) it was -11%; in experiment [2] (setting [8]) it was 99% (active); in experiment [2] (at 50.0 µM), 89.3% (active). Besides, the growth inhibition in experiment [3] (setting [7]) was -7%; in experiment [3] (setting [8]), 98% (active); in experiment [3] (at 50.0 µM), 99.3% (active); in experiment [4] (setting [7]), 0%; in experiment [4] (setting [8]), 99% (active); in experiment [4] (at 50.0 µM), 70.2% (active). For the same molecule, the growth inhibition in experiment [5] (setting [7]) was -25%; in experiment [5] (setting [8]), 99% (active); in experiment [5] (at 50.0 µM) it was 93.9% (active); in experiment [6] (setting [7]), -4%; in experiment [6] (setting [8]) it was 99% (active); in experiment [6] (at 50.0 µM), 99.3% (active).

With `O=[N+]([O-])c1ccc2c(c1)N([O-])C1(CCCCC1)[N+]2=O`, the growth inhibition is 25% in experiment [1] (setting [7]); 99% (active) in experiment [1] (setting [8]); 89% (active) in experiment [1] (at 50.0 µM); 24% in experiment [2] (setting [7]); 99% (active) in experiment [2] (setting [8]); 92.9% (active) in experiment [2] (at 50.0 µM). The growth inhibition in experiment [3] (setting [7]) was 23%; in experiment [3] (setting [8]) it was 97% (active); in experiment [3] (at 50.0 µM) it was 91.2% (active); in experiment [4] (setting [7]), 22%; in experiment [4] (setting [8]), 98% (active); in experiment [4] (at 50.0 µM) it was 88% (active). Also, the growth inhibition in experiment [5] (setting [7]) was 10%; in experiment [5] (setting [8]), 98% (active); in experiment [5] (at 50.0 µM), 91.1% (active); in experiment [6] (setting [7]), 37%; in experiment [6] (setting [8]) it was 99% (active); in experiment [6] (at 50.0 µM), 88.4% (active).

Turning to `O=C(NC1CCN(Cc2ccccc2)CC1)c1ccc(I)cc1`, the growth inhibition in experiment [1] (setting [7]) is 40%; in experiment [1] (setting [8]), 59%; in experiment [1] (at 50.0 µM) it was 68%; in experiment [2] (setting [7]) it was 46%; in experiment [2] (setting [8]), 62%; in experiment [2] (at 50.0 µM), 49.7%. The growth inhibition was 52% in experiment [3] (setting [7]); 87% (active) in experiment [3] (setting [8]); 74.6% (active) in experiment [3] (at 50.0 µM); 81% (active) in experiment [4] (setting [7]); 88% (active) in experiment [4] (setting [8]); 77.2% (active) in experiment [4] (at 50.0 µM). Further, the growth inhibition was 60% in experiment [5] (setting [7]); 49% in experiment [5] (setting [8]); 74.3% (active) in experiment [5] (at 50.0 µM); 53% in experiment [6] (setting [7]); 78% (active) in experiment [6] (setting [8]); 76.8% (active) in experiment [6] (at 50.0 µM).
